# Reference: PubChem BioAssay (EPA / NIEHS)
# Where “and” joins values, the source holds several entries; their conditions need not be identical. Equal entries are not always repeated. More than one record can exist for a structure, and the calls need not agree. Calls of active or inactive are those of the source. Rule for the calls: active = hit-call score of the fitted dose curve at least 0.9, where 1 is the maximum; inactive = score below 0.9.
# Assay: APR_HepG2_MitoMass_72hr: Apredica 72-hour HepG2 Assay for Mitochondrial Mass (AID 2282924);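 note: MitoTracker Red CMXRos stain intensity per cell imaged as mitochondrial mass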
# Conditions: high-content imaging, actives raise or lower the signal
# Description: APR_HepG2_72hr is a cell-based, multiplexed-readout assay that uses HepG2, a human liver cell line, with measurements taken at 72 hours after chemical dosing in a 384-well plate.APR_HepG2_MitoMass_72hr is one of 10 assay component(s) measured or calculated from the APR_HepG2_72hr assay. It is designed to make measurements of cell phenotype, a form of morphology reporter, as detected with fluorescence intensity signals by HCS Fluorescent Imaging technology.Data from the assay component APR_HepG2_MitoMass_72hr was analyzed into 1 assay endpoint. This assay endpoint, APR_HepG2_MitoMass_72hr, was analyzed with bidirectional fitting relative to DMSO as the negative control and baseline of activity. Using a type of morphology reporter, gain or loss-of-signal activity can be used to understand changes in the signaling. Furthermore, this assay endpoint can be referred to as a primary readout, because this assay has produced multiple assay endpoints where this one serves a signaling function. To generalize the intended target to other relatable targets, this assay endpoint is annotated to the cell morphology intended target family, where the subfamily is organelle conformation.
# Cells were treated with dimethyl sulfoxide (DMSO) as a solvent control at a final concentration of 0.5% v/v or with compounds in DMSO with a resulting final DMSO concentration of 0.5% v/v. Compound treatment was done at concentrations of 0.39, 0.78, 1.56, 3.12, 6.24, 12.5, 25, 50, 100, and 200 uM in duplicate on each plate. Cells were treated with compounds for 1, 24, or 72 hr. Carbonyl […] m-chloro-phenylhydrazone (CCCP) and taxol were used as positive controls for mitochondrial function and cytoskeletal stability, respectively; DMSO served as the negative control for this experiment. Cells were fixed by the direct addition of 50 uL formaldehyde in Hank's Balanced Salt Solution (HBSS) to a final concentration of 3.7%. After incubation in the fixation medium for 30 min at room temperature (293-298 K), cells were rinsed twice with HBSS and treated with cell permeabilization buffer (16 uL of 0.5% Triton X-100) for 10 min at room temperature (293-298 K) before labeling. For mitochondrial membrane potential and mitochondrial measurements, pre-fixed cells were incubated with 50 uL of MitoTracker Red CMXRos (Invitrogen) at a concentration of 250 nM for 30 min before fixation. In the remaining cases, post-fixed cells were labeled by incubation with a multiplexed mixture of primary antibodies in HBSS for 60 min at room temperature (293-298 K) to detect immunoreactivity of c-Jun (1:500), phospho-histone H3 (1:100), phospho-histone H2A.x (1:200), p53 (1:400), alpha-tubulin (1:200) and Hoechst 33342 (2 ug/mL). Cells were labeled for multiplexed imaging on two separate plates: a) Hoechst 33342, MitoTracker Red, phospho-histone H3, and alpha-tubulin, and b) Hoechst 33342, phospho-histone H2A.x, and c-Jun. A final rinse with HBSS (50 uL) was performed before analysis. The primary and secondary antibodies for the proteins were phospho-histone H3 (rabbit anti-phospho-histone H3 and FITC-donkey anti-rabbit IgG), phospho-histone H2A.x (mouse anti-phospho-histone H2A.x and FITC-donkey anti-mouse IgG), c-Jun (rabbit anti-phospho-c-Jun and Cy3-donkey anti-rabbit IgG), p53 (sheep anti-p53 and Cy5-donkey anti-sheep IgG), alpha-tubulin (mouse anti-alpha-tubulin and Cy5-donkey anti-mouse IgG). These antibodies are available as the CellCiphr HepG2 assay kit (Millipore).Digital images of each well were captured using a Cellomics ArrayScan VTI (Thermo Scientific Cellomics) (0.8 NA objective, 0.63x optical coupler, and XF-93 filter set) at 20x magnification. The images were acquired using the autofocus feature of the ArrayScan instrument, which entails the following steps. First, the camera focuses on channel 1 (Hoechst 33342), where nuclei are identified. Second, a Z offset of 1 um is used for capturing mitochondria (MitoTracker Red). […]
Compound,outcome,AC50
CCOC(=O)c1ccc(O)cc1,inactive,
CCCCCOC(=O)COc1cc(N2C(=O)C3=C(CCCC3)C2=O)c(F)cc1Cl,inactive,
CN(C)C(=O)Nc1ccc(Cl)c(Cl)c1,inactive,
N#CSCSc1nc2ccccc2s1,inactive,
C#CCOC(=O)[C@@H](C)Oc1ccc(Oc2ncc(Cl)cc2F)cc1,inactive,
C=CCOC(Cn1ccnc1)c1ccc(Cl)cc1Cl (stereo not given),inactive,
O=C(c1ccccc1)C1CCCCC1,inactive,
COC(=O)c1ccc(CNS(C)(=O)=O)cc1S(=O)(=O)NC(=O)Nc1nc(OC)cc(OC)n1,inactive,
COC(=O)c1ccccc1S(=O)(=O)NC(=O)Nc1nc(OC(F)F)cc(OC(F)F)n1,inactive,
CCCCC(CC)COC(=O)c1ccccc1C(=O)O (stereo not given),inactive,
CC(=O)S[C@@H]1CC2=CC(=O)CC[C@]2(C)[C@H]2CC[C@@]3(C)[C@@H](CC[C@@]34CCC(=O)O4)[C@H]12,,96.8 µM (active)
CCOC(=O)C(C)Oc1ccc(Oc2cnc3cc(Cl)ccc3n2)cc1 (stereo not given),inactive,
COC(=O)c1ccc(I)cc1S(=O)(=O)NC(=O)Nc1nc(C)nc(OC)n1,inactive,
CCCCCCC(C)OC(=O)COc1nc(F)c(Cl)c(N)c1Cl (stereo not given),inactive,
N[C@@H](Cc1cc(I)c(Oc2ccc(O)c(I)c2)c(I)c1)C(=O)O,inactive,
CCOC(=O)COc1cc(-n2ncc(C(F)(F)F)c(C)c2=O)c(F)cc1Cl,inactive,
C[C@]12CC[C@@H]3c4ccc(O)cc4C[C@@H](CCCCCCCCCS(=O)CCCC(F)(F)C(F)(F)F)[C@H]3[C@@H]1CC[C@@H]2O (stereo not given in full),inactive,
CCCCOC(=O)C(C)Oc1ccc(Oc2ccc(C(F)(F)F)cn2)cc1 (stereo not given),inactive,
CCCOC(=O)NCCCN(C)C,inactive,

Compound,outcome,AC50
Oc1ccc(C(c2ccc(O)cc2)C(Cl)(Cl)Cl)cc1,inactive,
CC(C)(c1ccc(O)cc1)c1ccc(O)cc1,inactive,122 µM (active)
c1ccc2[nH]c(-c3cscn3)nc2c1,inactive,
CCCCOC(=O)[C@@H](C)Oc1ccc(Oc2ccc(C(F)(F)F)cn2)cc1,inactive,
CCCN(CCC)C(=O)SCC,inactive,
O=C(O)c1ccccc1,inactive,
CCCOC(=O)c1ccc(C(=O)OCCC)nc1,inactive,
COC(=O)c1cccc(C)c1S(=O)(=O)NC(=O)Nc1nc(OCC(F)(F)F)nc(N(C)C)n1,inactive,
S=C(S)NCCNC(=S)S.[Mn+2].[S-]C([S-])=NCCN=C([S-])[S-].[Zn+2],inactive,31.4 µM (active) and 52.5 µM (active) and 169 µM (active)
COC(=O)CSc1cc(N=c2sc(=O)n3n2CCCC3)c(F)cc1Cl,inactive,
O=C(Nc1ccc([N+](=O)[O-])cc1Cl)c1cc(Cl)ccc1O,inactive,
COCCO,inactive,
COc1c(Cl)ccc(Cl)c1C(=O)O,inactive,
Cc1nn(C)c(Oc2ccccc2)c1C=NOCc1ccc(C(=O)OC(C)(C)C)cc1,inactive,
C[C@]12C[C@H](O)[C@H]3[C@@H](CCC4=CC(=O)CC[C@@]43C)[C@@H]1CC[C@@H]2C(=O)CO,,148 µM (active)
O=C(c1ccc(O)cc1O)c1ccc(O)cc1O,,4.43 µM (active)
c1ccc(Nc2ccccc2)cc1,inactive,
COC(=O)c1c(Cl)nn(C)c1S(=O)(=O)NC(=O)Nc1nc(OC)cc(OC)n1,inactive,
S=C([S-])NCCNC(=S)[S-].[Mn+2],,166 µM (active)
